# A selection: hits, their analogues and other compounds. The true share with any hit is near 4.9%.
# PP5 primary: PP5 (human) phosphatase inhibition | P53041 | purified PP5c, OMFP substrate fluorescence | inhibition, % at 6.7 µM | actives 0.18% (n = 320,000) | AID 1987;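 active means inhibition above the campaign's mean inhibition across all tested compounds plus 3 SD, cut at about 9.5% in these data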
# Calb FLC: C. albicans growth modulation with fluconazole; growth inhibition, % (test concentration not listed); C. albicans CaCi-2 (fluconazole-resistant clinical isolate) + fluconazole, Alamar Blue growth, 48 h; actives 0.57% (n = 300,000);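 active means growth inhibition above about 58% in most replicates, limit read from the data, passing the limit was not always enough; inconclusive means exactly half the replicates above a set limit; inactive means most replicates below a set limit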;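 further: all wells also contain fluconazole at 8 µg/ml as a sub-toxic cotreatment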
# Mdm2-MdmX inh: inhibitors of human Mdm2/MdmX interaction. O15151+Q00987. SaOS-2 split-luciferase Mdm2/MdmX complementation, luminescence. inhibition, % at 8 µM. actives 3% (n = 330,000). AID 485346;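 active means inhibition of at least 50% at 8 µM in the primary screen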
# Target sequence (O15151 whole entry, looked up): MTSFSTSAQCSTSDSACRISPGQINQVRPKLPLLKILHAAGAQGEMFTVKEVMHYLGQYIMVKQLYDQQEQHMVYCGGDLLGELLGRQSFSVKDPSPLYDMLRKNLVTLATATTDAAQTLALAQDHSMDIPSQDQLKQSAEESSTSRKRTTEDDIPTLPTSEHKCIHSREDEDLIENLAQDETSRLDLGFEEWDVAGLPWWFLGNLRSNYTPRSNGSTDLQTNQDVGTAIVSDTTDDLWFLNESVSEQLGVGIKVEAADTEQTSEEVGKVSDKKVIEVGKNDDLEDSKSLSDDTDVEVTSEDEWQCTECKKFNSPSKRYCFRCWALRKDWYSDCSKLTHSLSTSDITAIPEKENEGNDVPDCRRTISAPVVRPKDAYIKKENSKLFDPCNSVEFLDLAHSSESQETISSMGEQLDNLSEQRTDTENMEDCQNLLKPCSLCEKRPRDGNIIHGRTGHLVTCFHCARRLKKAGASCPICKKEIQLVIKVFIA
# Target sequence (Q00987 whole entry, looked up): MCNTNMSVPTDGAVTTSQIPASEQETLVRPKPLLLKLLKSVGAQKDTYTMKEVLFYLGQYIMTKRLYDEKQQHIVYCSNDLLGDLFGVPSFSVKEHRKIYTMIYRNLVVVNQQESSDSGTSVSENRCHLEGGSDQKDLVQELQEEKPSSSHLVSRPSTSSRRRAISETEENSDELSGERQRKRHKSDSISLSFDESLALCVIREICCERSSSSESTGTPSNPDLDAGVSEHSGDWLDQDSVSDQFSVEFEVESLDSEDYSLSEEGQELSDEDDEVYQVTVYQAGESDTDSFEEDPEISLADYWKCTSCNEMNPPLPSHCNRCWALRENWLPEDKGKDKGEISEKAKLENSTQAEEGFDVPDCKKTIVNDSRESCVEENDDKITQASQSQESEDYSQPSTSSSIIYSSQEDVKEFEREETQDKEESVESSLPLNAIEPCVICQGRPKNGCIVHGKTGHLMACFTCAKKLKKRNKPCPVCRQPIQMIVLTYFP
# Beta cell apopt: blocks beta cell apoptosis | INS-1E cytokine-induced death, ATP luminescence, 48 h; percent of positive-control rescue, neutral wells zero | protection from apoptosis, % (no concentration beside the values) | actives 0.8% (n = 300,000) | AID 435005;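 active means Every replicate reaches about 75%, or at least half do and their mean reaches it too, limit read from the data; inconclusive means At least half of replicates reach the limit but their mean does not; inactive means Under half of replicates reach the limit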;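 further: higher means more ATP so stronger rescue from cytokine killing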
# CSC inhib: cancer stem cell inhibition. inhibition, % at 7.5 µM. cancer stem cell-like cells viability, luminescence. AID 2717. actives 1.1% (n = 300,000); in the data active means inhibition above about 75%; inconclusive means no clear call, values can overlap the other calls; tested in HMLE shEcad cells
# PP1 inh: blocks human PP1-alpha phosphatase, a PP5 counter-screen. P62136. purified PP1alpha, OMFP fluorescence. inhibition, % at 6.7 µM. actives 0.9% (n = 320,000). AID 2235;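 active means inhibition above the mean inhibition of all tested compounds plus 3 SD, computed separately for each screening campaign, cut at about 15% in these data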
# Numbers stand for hits; i = inactive; ? = inconclusive; nt = no result shown.
SMILES,PP5 primary,Calb FLC,Mdm2-MdmX inh,Beta cell apopt,CSC inhib,PP1 inh
C/C(=N\OCc1ccc(C#N)cc1)c1cc2ccccc2o1,i,78,i,i,i,i
Cc1ccoc1C(=O)N1CCCCC1C(=O)O (configuration not stated),i,i,i,i,i,i
CCCCCCCCNc1ncnc2ccccc12,i,76,i,101,i,i
FC(F)(F)c1nc2ccccc2n2c(-c3ccc(Cl)cc3Cl)nnc12,i,i,i,i,nt,i
c1ccc(CCNc2ncnc3ccccc23)cc1,i,94,i,100,i,i
O=C(NCc1ccco1)c1sc(=S)n2c1[nH]c(=O)c1ccccc12,i,93.4,i,i,i,i
CN(C)S(=O)(=O)N1CCc2ccccc21,i,i,i,i,i,i
NC(=O)c1ccc(Nc2nnc(-c3ccc(O)cc3)c3ccccc23)cc1,i,85.5,i,i,i,i
O=C(Cc1ccc(Cl)cc1Cl)OCC(=O)N1CCN(C(=O)c2ccco2)CC1,i,i,i,i,i,i
O=C(NCCOCCNC(=O)OCc1ccccc1)OCc1ccccc1,i,i,i,i,i,i
CCOc1cccc(C(=O)Nc2ccc(NC(=O)c3cc4ccccc4o3)c(OC)c2)c1,i,i,i,i,i,i
Cc1cccc(-c2nc3ccccc3c(=O)n2NC(=O)/C=C/c2ccc([N+](=O)[O-])cc2)c1,i,117,i,i,i,i
Cc1ccc(OP(=O)(Nc2c(C)n(C)n(-c3ccccc3)c2=O)Oc2ccc(C)cc2)cc1,i,i,i,i,i,i
COc1ccc(-n2c(C)nnc2SCC(=O)Nc2ccccc2F)cc1,i,i,i,i,i,i
COc1cccc(-c2c(C#N)c(N)nc3c2c(C)nn3-c2ccccc2)c1O,i,i,i,i,i,i
Cc1cc(C)nc(NS(=O)(=O)c2ccc(NC(=O)Cc3ccccc3F)cc2)n1,i,i,i,nt,i,i
O=C(CSc1cccc[n+]1[O-])CSc1cccc[n+]1[O-],i,73,i,nt,i,i
Cc1ccccc1OCCCCn1cnc2ccccc21,i,i,i,103,i,i
CC(=O)c1c(C)oc2ccc(N(C(C)=O)S(=O)(=O)c3ccc(Br)cc3)cc12,i,i,i,i,i,i
Fc1cccc(Nc2nc(N3CCOCC3)nc(N3CCOCC3)n2)c1,i,i,i,nt,i,i
O=C(COc1ccccc1)NNC(=S)NC(=O)c1ccc(Cl)cc1Cl,i,105,i,i,i,i
Cc1cc2cc(CNC(=O)Nc3cccc(Cl)c3)ccc2n1C,i,i,i,nt,i,16
O=C(NC(=S)Nc1ccccc1O)c1ccc(Cl)cc1Cl,i,111,i,nt,i,i
COc1cc(OC)c2c(-c3ccccc3)cc(=O)oc2c1C(CCN1CCN(c2ccccc2)CC1)c1ccc(N(C)C)cc1 (configuration not stated),i,i,i,i,i,15.9
Cc1ccccc1NS(=O)(=O)c1cc(OCC(N)=O)c(C)cc1Cl,i,118,i,i,i,i
SMILES,PP5 primary,Calb FLC,Mdm2-MdmX inh,Beta cell apopt,CSC inhib,PP1 inh
Cc1ccc2c(c1)N(C(=O)CCC(=O)NC1CCCCCC1)CC(C)O2 (configuration not stated),i,i,i,i,i,i
CCCCC1=NN(C(=O)c2ccncc2)C(O)(C(F)(F)F)C1 (configuration not stated),i,i,i,i,i,i
Cc1cccc(NC(=S)c2nc3ccccc3s2)c1,i,i,i,i,i,i
CCC(C)n1ncn(-c2ccc(N3CCN(c4ccc(O)cc4)CC3)cc2)c1=O (configuration not stated),i,i,i,i,104,i
CCN(C[C@H]1N[C@@](CC)(C(=O)OC)[C@H]2C(=O)N(Cc3ccccc3)C(=O)[C@@H]12)S(=O)(=O)c1ccc(F)cc1,nt,nt,i,i,i,nt
COc1ccc(CCN=C(N)NS(=O)(=O)c2cc(F)ccc2OC)cc1,i,i,i,i,i,i
CCOc1ccc(C(=O)NCC(=O)NCC2CCCCC2)cc1OCC,i,i,i,i,i,i
Cc1ccccc1CC1CCN(CCCNC(=O)Nc2ccccc2)CC1,nt,i,i,i,i,nt
Cc1cc(C(=O)Cn2nc(C(=O)O)c3ccccc3c2=O)c(C)n1CC(F)(F)F,i,i,i,i,i,i
